Bioassay records (PubChem)
HT1080NT lethal: kills 2HG-producing HT-1080-NT fibrosarcoma cells; HT-1080-NT fibrosarcoma viability, CellTiter-Glo ATP luminescence, 48 h; Potency, µM (top dose mostly 46.1 µM), without a hit: at the highest dose activity, negative = less viability, usual class: cytotoxic; hit rate 1.6% among 360,000; AID 686970;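 also: NT is the 2HG producing partner of a matched IDH1 knockdown line; 0% = DMSO-treated cells and -100% = media-only wells without cells; nearly all actives have a fitted effect of over 55% in size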
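A 48-hour cytotoxicity screen used HT-1080-NT cells plated 2 hours before compound delivery. ATP-based CellTiter-Glo luminescence measured viability, normalized to DMSO and no-cell controls.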
HT1080 IDH1KD tx: toxicity to HT-1080 IDH1 knockdown cells (counter line); HT-1080 IDH1 knockdown viability, ATP luminescence, 48 h; Potency, µM (top dose mostly 46.1 µM), inactives show at the top dose activity, negative = toxicity, actives largely listed as cytotoxic; hit rate 2% among 360,000; AID 686971;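 also: 0% = DMSO wells and -100% = cell-free medium wells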
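CellTiter-Glo luminescence after 48 h compound exposure at 37 degrees C of IDH1-knockdown HT-1080 cells in 5% FBS RPMI. %Activity scaled between DMSO wells and cell-free media wells, with curves fitted and assigned curve classes.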
KB-3-1 cytotox: kills parental KB-3-1 adenocarcinoma cells | hit rate 1.4% among 400,000 | KB-3-1 viability, CellTiter-Glo ATP luminescence, 72 h | Potency, µM (series often up to 46.1 µM), most hits filed as cytotoxic | AID 1347075; also: % is scaled to controls: 0 for no effect and ±100 for the full control effect; nearly all actives have a fitted effect of over 60% in size
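Parental KB-3-1 adenocarcinoma cells in phenol-red-free DMEM with 10% FBS were pin-treated with compounds at several concentrations, incubated 72 h at 37 °C, and viability read by CellTiter-Glo luminescence; concentration-effect curves were fitted after normalization.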
KB-V1 cytotox: KB-V1 MDR subline cytotoxicity; Potency, µM (doses to about 46.1 µM), usual class: cytotoxic; KB-V1 MDR cells viability, CellTiter-Glo, 72 h; hit rate 3.4% among 400,000; also: % is scaled to controls: 0 for no effect and ±100 for the full control effect; nearly all actives have a fitted effect of over 60% in size
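In this primary screen, KB-V1 cells overexpressing P-gp are incubated with library compounds (lowest to highest concentration) for 72 h at 37 degrees C before a luminescent ATP viability read.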
SW480 rereplic: inducers of DNA re-replication in SW480 colon cancer cells | SW480 DNA re-replication, Hoechst DNA content imaging, 48 h | Potency, µM (series often up to 46.1 µM), without a hit: at the top dose re-replication activation, usual class: activators | hit rate 1.8% among 340,000; also: % of control where 0% means no effect; nearly all actives have a fitted effect of over 55% in size
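First, 250 cells per well were seeded. Next, compound or vehicle (23 nL) was pinned in, plates sat 48 hr at 37 C. Finally Hoechst was added for 40 min before fluorescence scanning.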
MCF10A rereplic: inducers of DNA re-replication in MCF 10A breast cells; MCF 10A DNA re-replication, Hoechst nuclear intensity, 48 h; Potency, µM (series often up to 46.1 µM), without a hit: at the top dose activity, positive = re-replication, most hits filed as activators; hit rate 2.9% among 350,000; also: % of control where 0% means no effect; nearly all actives have a fitted effect of over 50% in size
Active calls of the source: *. The list is not random: actives were taken first. Their share in the collection is about 7.9%. Calls follow the shape of the dose curve; as a rule, active = well fitted curve in the direction sought with a large enough effect; inconclusive = small, poorly fitted or top-dose-only effect, or another doubt; inactive = no such curve, though single readings can be large; an effect the other way counts as inactive or inconclusive. Potency is read from the fitted curve at half-maximal effect.

Results for O=C(Nc1ccccc1C(=O)NC1CCCCC1)c1ccccc1 ?
HT1080NT lethal: -7%; HT1080 IDH1KD tx: -13%; KB-3-1 cytotox: inactive; KB-V1 cytotox: inactive; SW480 rereplic: -7%; MCF10A rereplic: -5%

What do the screens show for `O=C1C(Cc2ccccc2)C(c2ccccc2)N1c1ccccc1` (stereo not given)?
HT1080NT lethal: -15%; HT1080 IDH1KD tx: -6%; KB-3-1 cytotox: 21µM*; KB-V1 cytotox: 18µM*; SW480 rereplic: 11%; MCF10A rereplic: inconclusive

What do the screens show for `CC(C)=Nc1ccccc1C1COC(=O)C1=N` (stereo not given)?
HT1080NT lethal: 9%; HT1080 IDH1KD tx: 5%; KB-3-1 cytotox: inactive; KB-V1 cytotox: inactive; SW480 rereplic: 0.52µM*; MCF10A rereplic: -70%

What do the screens show for `COc1ccc(N2CCN(C(=O)NCc3ccc(C)cc3)CC2)cc1`?
HT1080NT lethal: -26%; HT1080 IDH1KD tx: inconclusive; KB-3-1 cytotox: 0.52µM*; KB-V1 cytotox: 5.8µM*; SW480 rereplic: inconclusive; MCF10A rereplic: inconclusive

How did CCCOc1ccc(F)cc1-c1cc(C(=O)Nc2ccc(OC)c(OC)c2)[nH]n1 do in these assays?
HT1080NT lethal: inconclusive; HT1080 IDH1KD tx: inconclusive; KB-3-1 cytotox: inconclusive; KB-V1 cytotox: 21µM*

Results for CCN(c1ccccc1)S(=O)(=O)c1ccc(Cl)c(NC(=O)CN(C)Cc2cccc(F)c2)c1 ?
HT1080NT lethal: -1%; HT1080 IDH1KD tx: -15%; KB-3-1 cytotox: inconclusive; KB-V1 cytotox: 16µM*; SW480 rereplic: 20%; MCF10A rereplic: inconclusive

Results for CCOC(=O)C1CCN(C(c2ccccn2)c2c(C)[nH]c3ccccc23)CC1 (stereo not given) ?
HT1080NT lethal: inconclusive; HT1080 IDH1KD tx: inconclusive; KB-3-1 cytotox: 18µM*; KB-V1 cytotox: inactive; SW480 rereplic: inconclusive; MCF10A rereplic: 21µM*

Results for C=CCOc1ccccc1CNc1ccccc1C ?
HT1080NT lethal: 6%; HT1080 IDH1KD tx: 8%; KB-3-1 cytotox: inactive; KB-V1 cytotox: inactive; SW480 rereplic: 8.2µM*; MCF10A rereplic: inconclusive

How did CC1CC(C)CN(S(=O)(=O)c2cc3c(cc2Cl)NC(=O)CO3)C1 (stereo not given) do in these assays?
HT1080NT lethal: -24%; HT1080 IDH1KD tx: 0%; KB-3-1 cytotox: inactive; KB-V1 cytotox: inactive; SW480 rereplic: -2%; MCF10A rereplic: -1%

Results for CCOC(=O)[C@]12CCCC=C1N(Cc1ccccc1)C(=O)[C@H](CC(=O)NCc1ccc(OC)c(OC)c1)C2 ?
HT1080NT lethal: 0%; HT1080 IDH1KD tx: -16%; KB-3-1 cytotox: inactive; KB-V1 cytotox: inactive

How did CCCOc1ccc(C(=O)NCC(c2cccs2)N(C)C)cc1 (stereo not given) do in these assays?
HT1080NT lethal: -3%; HT1080 IDH1KD tx: -8%; KB-3-1 cytotox: inactive; KB-V1 cytotox: inactive; SW480 rereplic: 0%; MCF10A rereplic: 1%

How did CC(C)(C)NCc1ccc(OCc2cccs2)cc1 do in these assays?
HT1080NT lethal: -12%; HT1080 IDH1KD tx: 1%; KB-3-1 cytotox: inactive; KB-V1 cytotox: inactive; SW480 rereplic: inconclusive; MCF10A rereplic: -22%

What do the screens show for `C1=CC2=NC34CCCCC3CC3=C(CCCC3)N4C2=CC1=NC1CCCCC1` (stereo not given)?
HT1080NT lethal: -12%; HT1080 IDH1KD tx: inconclusive; KB-3-1 cytotox: inconclusive; KB-V1 cytotox: inactive; SW480 rereplic: inconclusive; MCF10A rereplic: inconclusive

What do the screens show for `CCOc1ccc(NC(=O)c2cc([N+](=O)[O-])ccc2N2CCOCC2)cc1`?
HT1080NT lethal: inconclusive; HT1080 IDH1KD tx: inconclusive; KB-3-1 cytotox: inactive; KB-V1 cytotox: 23µM*; SW480 rereplic: inconclusive; MCF10A rereplic: inconclusive

Results for CCOC(=O)Cn1c(CN2CCN(C(=O)c3ccco3)CC2)nc2c1c(=O)n(C)c(=O)n2C ?
HT1080NT lethal: 17%; HT1080 IDH1KD tx: 23%; KB-3-1 cytotox: inactive; KB-V1 cytotox: inactive; SW480 rereplic: 8%; MCF10A rereplic: 2%
